Molecules are shown by their SMILES. Inconclusive results are not listed. A number with no mark means an inactive call. Calls of active or inactive are those of the source. Calls come from the whole dose curve; as a rule, active = well fitted curve in the direction sought with a large enough effect; inconclusive = small, poorly fitted or top-dose-only effect, or another doubt; inactive = no such curve, though single readings can be large; an effect the other way counts as inactive or inconclusive.

The target in assay [1] is Ubiquitin carboxyl-terminal hydrolase 1 (Homo sapiens) (UniProt O94782). Nature of the assay: Inhibitors of USP1/UAF1: Pilot qHTS (AID 504865). Note: nearly all actives have a fitted effect of over 35% in size. The essentials: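 Deubiquitinase activity followed as kinetic rhodamine fluorescence release from 150 nM Ub-Rho. 1 nM USP1/UAF1 with compound, after 15 min room-temperature preincubation, in HEPES pH 7.8 buffer containing TCEP, EDTA, BSA and Tween-20.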
Background: Quantitative high-throughput screening tests each substance at several concentrations.

The subject of another assay is 7G8. Nature of the assay: qHTS profiling for inhibitors of Plasmodium falciparum proliferation (AID 504749). Note: nearly all actives have a fitted effect of over 60% in size. Particulars: P. falciparum in erythrocytes, SYBR Green DNA, 72 h; series mostly up to 28.7 µM. The essentials: (§1)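 SYBR Green fluorescence (ex 485 nm, em 535 nm) reports parasite DNA after 72 h compound exposure of infected red cells at 0.3% parasitemia, 2.5% hematocrit; signal normalized to 0.29 uM artemisinin and vehicle wells.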

For the next assay, the system named is AA1029. The assay is described as above. Particulars: P. falciparum in erythrocytes, SYBR Green DNA, 72 h; series mostly up to 28.7 µM. The method in brief:
as §1

In a further assay the test system is CP201. Described as above. Conditions: P. falciparum in erythrocytes, SYBR Green DNA, 72 h; series mostly up to 28.7 µM. The essentials:
as §1

The subject of a further assay is CP203. The description is as above. Conditions: P. falciparum in erythrocytes, SYBR Green DNA, 72 h; series mostly up to 28.7 µM. The essentials: as §1
The next assay deals with CP211. The description is as above. Conditions: P. falciparum in erythrocytes, SYBR Green DNA, 72 h; series mostly up to 28.7 µM. The method in brief: as §1
The next assay relates to CP215. Described as above. Particulars: P. falciparum in erythrocytes, SYBR Green DNA, 72 h; series mostly up to 28.7 µM. The essentials: as §1
The test system of a further assay is CP266. The description is as above. Particulars: P. falciparum in erythrocytes, SYBR Green DNA, 72 h; series mostly up to 28.7 µM. The method in brief: as §1
Another assay deals with CP297. The description is as above. Particulars: P. falciparum in erythrocytes, SYBR Green DNA, 72 h; series mostly up to 28.7 µM. The essentials:
as §1

A further assay relates to DIV14. The description is as above. Conditions: P. falciparum in erythrocytes, SYBR Green DNA, 72 h; series mostly up to 28.7 µM. The method in brief: as §1
The subject of the next assay is DIV17. Described as above. Particulars: P. falciparum in erythrocytes, SYBR Green DNA, 72 h; series mostly up to 28.7 µM. The method in brief:
as §1

Another assay concerns HB3. The assay is described as above. Conditions: P. falciparum in erythrocytes, SYBR Green DNA, 72 h; series mostly up to 28.7 µM. The essentials: as §1
In a further assay the test system is ICS. Described as above. Particulars: P. falciparum in erythrocytes, SYBR Green DNA, 72 h; series mostly up to 28.7 µM. The method in brief: as §1
For the next assay, the system named is JCK. Described as above. Particulars: P. falciparum in erythrocytes, SYBR Green DNA, 72 h; series mostly up to 28.7 µM. The method in brief: as §1
The next assay concerns W2. The assay is described as above. Conditions: P. falciparum in erythrocytes, SYBR Green DNA, 72 h; series mostly up to 28.7 µM. The essentials: as §1
Assay [2] is described as follows: S16 Schwann cell PMP22 intronic element firefly luciferase assay (AID 624032). Note: nearly all actives have a fitted effect of over 30% in size. The essentials:
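Rat S16 Schwann cells stably carrying firefly luciferase driven by a PMP22 intronic element, in 10% FBS, treated 24 h at 37 C. ONE-Glo luminescence normalized to PTC124 control and DMSO (0%); curves classed by r2, magnitude and activity.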

A further assay relates to TAB109. Nature of the assay: qHTS profiling for inhibitors of Plasmodium falciparum proliferation (AID 504749). Note: nearly all actives have a fitted effect of over 60% in size. Particulars: P. falciparum in erythrocytes, SYBR Green DNA, 72 h; series mostly up to 28.7 µM. The essentials: as §1
Another assay deals with CP269. The description is as above. Conditions: P. falciparum in erythrocytes, SYBR Green DNA, 72 h; series mostly up to 28.7 µM. The essentials:
as §1

In another assay the test system is CP305. The description is as above. Particulars: P. falciparum in erythrocytes, SYBR Green DNA, 72 h; series mostly up to 28.7 µM. The method in brief:
as §1

Another assay concerns ECU. Described as above. Conditions: P. falciparum in erythrocytes, SYBR Green DNA, 72 h; series mostly up to 28.7 µM. The essentials:
as §1
Potency is the fitted concentration of half-maximal effect.

Chain of Ubiquitin carboxyl-terminal hydrolase 1 (Homo sapiens) (O94782 whole entry, looked up): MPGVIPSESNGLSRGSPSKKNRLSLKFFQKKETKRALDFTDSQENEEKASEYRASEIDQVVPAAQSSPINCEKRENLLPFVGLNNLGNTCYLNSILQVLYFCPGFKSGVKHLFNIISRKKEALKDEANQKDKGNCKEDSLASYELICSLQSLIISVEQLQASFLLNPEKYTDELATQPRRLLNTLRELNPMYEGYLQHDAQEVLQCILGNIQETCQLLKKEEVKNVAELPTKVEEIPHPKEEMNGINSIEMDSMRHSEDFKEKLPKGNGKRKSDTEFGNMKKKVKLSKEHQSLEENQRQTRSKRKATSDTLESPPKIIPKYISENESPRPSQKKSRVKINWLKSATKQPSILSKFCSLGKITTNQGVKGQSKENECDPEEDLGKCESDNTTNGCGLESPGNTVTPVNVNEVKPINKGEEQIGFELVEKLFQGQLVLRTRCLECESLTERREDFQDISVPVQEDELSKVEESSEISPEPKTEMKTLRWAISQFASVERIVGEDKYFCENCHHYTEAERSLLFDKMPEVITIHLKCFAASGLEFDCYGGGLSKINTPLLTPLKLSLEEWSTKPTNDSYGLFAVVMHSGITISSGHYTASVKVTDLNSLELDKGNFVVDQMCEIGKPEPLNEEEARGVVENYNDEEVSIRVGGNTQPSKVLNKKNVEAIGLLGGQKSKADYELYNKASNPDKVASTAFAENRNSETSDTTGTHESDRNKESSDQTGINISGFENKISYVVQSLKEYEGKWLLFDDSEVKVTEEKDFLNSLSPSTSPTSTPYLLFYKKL

For `COC(=O)C1[C@@H](OC)C(OC(=O)COc2ccc(OC)cc2)C[C@@H]2CN3CCc4c([nH]c5cc(OC)ccc45)[C@H]3C[C@H]12` (some centres undefined), the Potency entry (in assay [1]; in the assay with CP201; in the assay with CP203; with CP211; in the assay with CP215; in the assay on CP266) was “inactive” each time. Further, the Potency result in the assay on CP297 and in the assay on JCK was “inactive” each time. The Potency in the assay on 7G8 was 7.94 µM (active); with AA1029, 10 µM (active); with DIV14, 7.57 µM (active); in the assay on DIV17, 6.75 µM (active); in the assay with HB3 it was 12.6 µM (active); in the assay on ICS it was 5.01 µM (active). For the same compound, in the assay with W2, the Potency is 8.49 µM (active).

`CCC1OC(=O)C[C@H](O)C(C)[C@@H](O[C@@H]2OC(C)C(O)C(N(C)C)C2O)C(CCN2CC(C)CC(C)C2)CC(C)C(=O)/C=C/C(C)=C\[C@@H]1COC1OC(C)C(O)C(OC)C1OC` (some centres undefined): the Potency result (in assay [1]; in [2]; in the assay on HB3) was “inactive” each time. Also, the Potency in the assay with ICS is 10 µM (active); with TAB109, 4.47 µM (active); in the assay on W2 it was 1.07 µM (active).

Consider `O=C1Oc2ccccc2C(=O)C1C(CC(O)c1ccc(-c2ccc(Br)cc2)cc1)c1ccccc1` (centres undefined), for which the Potency is 50.1 µM (active) in assay [1], 36.1 µM (active) in assay [2] and 12.6 µM (active) in the assay on 7G8. In addition, the Potency entry in the assay with AA1029, in the assay on CP201, with CP203, in the assay with CP211, in the assay with CP215 and with CP266 was “inactive” each time. Besides, the Potency entry in the assay on CP269, in the assay with CP297, in the assay with CP305, in the assay with HB3 and in the assay with TAB109 was “inactive” each time.

Consider `Cc1cncc(C(=O)O)[n+]1[O-]`, for which the Potency result (in assay [1]; in assay [2]; in the assay on 7G8; in the assay on CP201; in the assay with CP211; in the assay on CP215) was “inactive” each time. The Potency result with CP269, in the assay with CP297, in the assay on CP305, in the assay with DIV14, with DIV17 and with HB3 was “inactive” throughout. In addition, the Potency entry with ICS, in the assay with JCK and with W2 was “inactive” each time.

Consider `CCC(C)C(N)C(=O)O` (centres undefined), for which the Potency entry (in [1]; in [2]; in the assay with 7G8; in the assay with AA1029; in the assay with CP201; in the assay on CP203) was “inactive” each time. The Potency entry in the assay on CP211, in the assay on CP215, with CP266, in the assay with CP269, with CP297 and with CP305 was “inactive” in each case. The Potency entry with DIV14, with DIV17, in the assay on ECU, in the assay on HB3, with JCK and in the assay on TAB109 was “inactive” in each case.

As to `NC(C(=O)O)C(O)c1ccc(O)c(O)c1` (centres undefined), the Potency in assay [1] is 22.4 µM (active); with CP297, 16.9 µM (active); with ICS it was 11.2 µM (active). In addition, the Potency entry (in [2]; with JCK) was “inactive” throughout.

For `CNC1CCc2cc(OC)c(OC)c(OC)c2-c2ccc(OC)c(=O)cc21` (centres undefined), the Potency entry (in assay [1]; in the assay on AA1029; in the assay with CP201; in the assay on CP203; in the assay on CP211; in the assay with CP215) was “inactive” throughout. For the same compound, the Potency result with CP266, with CP269, with CP297, in the assay with CP305, in the assay with ECU and in the assay with HB3 was “inactive” in each case. The Potency entry in the assay on JCK and in the assay on TAB109 was “inactive” in each case.

For `CCN(CC)CCOCCOC(=O)C(CC)(CC)c1ccccc1` (tested in a mixture with another compound), the Potency entry (in [1]; in assay [2]; in the assay on ECU; in the assay with JCK; in the assay on TAB109) was “inactive” each time. The Potency in the assay on 7G8 is 5.62 µM (active); in the assay on CP203, 4.26 µM (active); in the assay with CP305, 8.49 µM (active); in the assay on DIV14, 1.9 µM (active); with DIV17 it was 1.51 µM (active); in the assay on W2, 0.849 µM (active).

As for `C=C1CC[C@H](O)C/C1=C/C=C1\CCC[C@]2(C)[C@@H]([C@H](C)CC[C@@H](O)C(C)(C)O)CC[C@@H]12`, the Potency was 8.91 µM (active) in the assay with 7G8; 13.5 µM (active) with DIV14; 13.5 µM (active) in the assay with DIV17; 10 µM (active) with ECU; 10 µM (active) in the assay on ICS; 12 µM (active) in the assay on W2. Moreover, the Potency result in the assay on CP201, with CP203, in the assay on CP211, in the assay on CP215, with CP266 and with CP269 was “inactive” throughout. For the same compound, the Potency result in the assay with CP305 is “inactive”.

With `C[C@]12CCC(=O)C=C1[C@@H]1C[C@H]1[C@H]1[C@@H]3[C@@H]4C[C@H]4[C@@]4(CCC(=O)O4)[C@@]3(C)CC[C@@H]12`, the Potency result (in assay [1]; in the assay with AA1029; with CP201; in the assay with CP203; in the assay with CP211; in the assay on CP266) was “inactive” in each case. Besides, the Potency entry with CP269, with CP297, in the assay on CP305, with DIV17, in the assay on ECU and with HB3 was “inactive” each time. Besides, the Potency result in the assay on JCK and with TAB109 was “inactive” each time.

Turning to `C[C@H](CN1c2ccccc2Sc2cccnc21)N(C)C`, the Potency result (in [1]; in [2]; in the assay with ECU; in the assay on HB3) was “inactive” in each case. Also, the Potency is 7.94 µM (active) with AA1029; 13.5 µM (active) with CP203; 9.53 µM (active) in the assay on CP215; 15.1 µM (active) in the assay with CP297; 4.78 µM (active) in the assay on DIV14; 4.78 µM (active) with DIV17. In addition, the Potency with TAB109 was 7.08 µM (active); in the assay on W2 it was 1.69 µM (active).

Regarding `CCC1OC(=O)C[C@@H](O)[C@H](C)[C@@H](OC2OC(C)CC(N(C)C)C2O)[C@@H](CC=O)C[C@@H](C)C(=O)/C=C/[C@]2(C)OC2C1C` (some centres undefined), the Potency entry (in assay [1]; in the assay with JCK) was “inactive” each time. For the same compound, the Potency is 4.47 µM (active) with 7G8; 2.13 µM (active) in the assay on CP297; 4.47 µM (active) in the assay with ICS; 0.794 µM (active) in the assay on TAB109; 1.2 µM (active) in the assay with W2.

(Values after PubChem BioAssay (NCATS).)
